108 sequences from PubChem BioAssay AID1347426 (Functional Genomics Laboratory (NCATS/FGL), 2020) can be followed below.

Among all 31,000 sequences or so, about 1,400 (4.5%) were called active. The entries come from a sample that favours actives as a whole. Unmarked numbers belong to inactive results.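 How the source made its calls: active means median seed-adjusted z-score above 1 or below -1; inactive means the rest.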

The experiment can be described thus: Novel Modifiers of Survival Motor Neuron (SMN) Protein: Gene Identification via Genome-wide siRNA Screen.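 Further: luminescence tracks full-length SMN protein made from the SMN2 reporter.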 The conditions noted are these: HEK293T SMN2-luciferase reporter, siRNA knockdown, 72 h; actives lie on both sides. The method in brief: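 Genome-wide siRNA screen (10418 genes, 3 siRNAs each, 1 pmol per well) by reverse transfection in HEK293T cells stably carrying an SMN2-luciferase reporter; luminescence after 72 hours, normalized to negative-control siRNA, log10-transformed, MAD-scored.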
A general note: A reporter such as luciferase makes a cellular process visible.
Regarding GAUGCGAUAUUAAUGGGAATT against SMYD4, the median seed-adjusted z-score is 0.272.
In the case of GGAACUGUUUAUAAGGGUATT against RAF1 it was 0; in that of CAAGAGGGUUUUUACCAUATT against SEC11C, 0.508.
In the case of GGAUUAUAUUGACAUCAGUTT against DLST, the median seed-adjusted z-score is 1.16 (active).
As for CCAGAUCAGUCCUAGCUUATT against GLIS3, the figure is -0.00906.
Regarding CAGAUGUCAUGAAUCAAGATT against RPUSD2, the median seed-adjusted z-score is -0.215.
With CAGUGGAUCUAUAUGAACATT against KIT, the median seed-adjusted z-score was -0.686.
Regarding GCGUUGGUCGGGAUGAUUATT against P2RY10, the median seed-adjusted z-score is -0.432.
As to GCAGGUCAAAUUUCCAUAATT against ZNF175, the median seed-adjusted z-score was -0.0194.
As for GGAUGAGCAGUACCAGGCATT against PYCARD, the figure is 0.117.
As for CCAGUGUCAUAAACCUGUATT against NUDT4, the figure is -0.0306.
For the sequence GGGCAUGGGUUUUAAUCGATT against PYGO1, the median seed-adjusted z-score was -1.23 (active).
In the case of AGACGUACCGAGAGGAGUATT against PLA2G2F it was 0.508; in that of GGUCAAACAAUGUCGCUUUTT against COPB2, -0.61; in that of GGCAUGAAUUUGAACUGUATT against CA8, 0.172.
In the case of CAAACUCUACAUCACCUUUTT against GPR32 it was -1.2 (active); in that of CAUCAUUACUGUUGAGGGATT against CSRP2BP, -0.526; in that of GGACUAUAAAUCCAGCUUUTT against TOMM34, -0.503.
As for CUCCUGCCUUGAGCCCUUATT against GFRA4, the figure is -1.59 (active).
GGUUGACUCAGAUACUACATT against CENPE: the median seed-adjusted z-score was 0.298.
As for GCAUCGGCAUCUUCACGCUTT against FZD5, the figure is -0.129; as for GCAUGAGUGCUAUCAGAUATT against PIPOX, 1.06 (active).
With GCUUACUACACUUUUCUAATT against G6PC2, the median seed-adjusted z-score was -0.0362.
As for CCAUGUUAGAAGCCCGGAATT against ZNF385D, the figure is -0.338; as for GCUCCACCGAGAUUCCUGATT against TCEB1, 1.08 (active).
In the case of GGAUGAUGUGCGUAACAGATT against HAO1 it was 0.421.
Consider GACUAUUCCCUGCACCACATT against ABHD9, for which the median seed-adjusted z-score was 0.486.
Take GAUCCGCACGGACUGCUUUTT against ACVRL1: the median seed-adjusted z-score was -0.361.
In the case of CGUCUUUCCAGAAUUCAAATT against HGS it was 1.16 (active).
As for UCAAGCAUGUGGUCCUGUATT against AIP, the figure is 0.529; as for GGACCACGUCAAGACUUGUTT against TRAF2, -0.00463.
In the case of GGAUCGGAUGGAUAAGAAUTT against CTTN it was -0.314; in that of GGUUUGUGGUGGAAGAUUATT against PLCD3, 0.228; in that of CACAGGUAAUCAUACCCUATT against NDUFA9, -0.325.
Turning to AGCUCCAUCUCGACCACAATT against FMOD, the median seed-adjusted z-score is -1.32 (active).
In the case of CCGACUACUCCAACGAGAATT against MASP2 it was -0.137; in that of CGUGGACUCCCACUUCCAATT against OGG1, -0.128; in that of GUGUUUUUGUAGUUACCUATT against TSEN34, 0.918.
As for GAUUCCCUGCAUCAACUAATT against SQLE, the median seed-adjusted z-score was -1.14 (active).
As for CCAUAGCAGUAAUGAUACATT against GRIN3A, the figure is 0.241; as for GGAUUUUGCCUUAGCGGUATT against OSBPL8, 0.231.
As to GGGAAGAACAGAAUACUGATT against ZNF563, the median seed-adjusted z-score was 0.00283.
As for CGAGUUCUAUCUUGAGAAUTT against TEX13A, the figure is -1.22 (active).
As for CCCAAUAUGUGCGGAUUAATT against DSC3, the figure is 0.18; as for CGUGGACCACUAUCCCAUUTT against RNF123, 0.
In the case of GAGUUCACCCAGAUCGAAATT against CHMP6 it was -1.81 (active); in that of GCAGGAGCUGUAUUUGAUGTT against NUDT6, 0.281; in that of CAAUGGAACUUUAGAUUAUTT against PCDHA11, 0.582.
For the sequence CGACGGUGGAAGACACCUATT against DIRAS2, the median seed-adjusted z-score is -1.25 (active).
As for CCUGGACCCUGAACUCACATT against LILRA4, the figure is 0.109.
In the case of GGUCAACAAUGCUUAUGCATT against DHRS1 it was 0; in that of GGACUGCUUCAUAUACUGATT against GLT8D1, 1.22 (active).
Take GAGUCAUUAUUGACAACAATT against APH1B: the median seed-adjusted z-score was -0.135.
As to CAGCAUUUAUCAAGUCUUATT against BMP6, the median seed-adjusted z-score was 0.301.
As for CAACGACUACAGGUCUGUATT against ITGA11, the figure is 0.496; as for CACCGUCUGAGAUAAUAGATT against LST-3TM12, -0.109.
As for AGUUCAUUCUGACAGAUGATT against VDR, the figure is -0.031.
In the case of CAGAAUCGCUUCUACAAGATT against SPAG6 it was -0.439.
Turning to GGAGGAAUCUCGAAUGCGATT against CNOT1, the median seed-adjusted z-score was 1.2 (active).
As for GCAAGACAAGUGUCGGGAATT against HSPA6, the figure is 0.364; as for GGGCUGAUGUUAUCAACUUTT against CNTNAP2, -0.196; as for GGUCGAAGUGUACCCAGUATT against USP11, -0.0327.
As for CCUAUUCCCGAAGCCGUUATT against PLAUR, the figure is -0.118; as for GGUCCCAGCUUGAAGAGAATT against CSTB, 1.08 (active); as for CGAUGAAGGGUUCCGAUUATT against CR1, 0.143.
In the case of GGAGUGUGCUGAAGACCUATT against GFER it was 0.402.
Regarding GACCGACUCAGAUAUCAUUTT against SNRPA, the median seed-adjusted z-score was -2.09 (active).
As for UCAUAAACUUGGAUAAGCATT against NRIP3, the figure is -0.699.
In the case of GGAGAGCAAUACAUCAUCATT against GLRX2 it was -0.244.
For GCAUCGACAUGGUUUCCGATT against GABRB3, the median seed-adjusted z-score is 0.0757.
Turning to CAACCAGACUAUUCGGACATT against PPP1R10, the median seed-adjusted z-score was 1.41 (active).
For the sequence GAAUCGUUGUCAGAGCCUUTT against LMNB1, the median seed-adjusted z-score was 0.0619.
In the case of UGUUGACACUUUUAUCCAATT against ANAPC11 it was -0.581; in that of GGCAGGAGGUUUAAGAAGUTT against PPP3R2, -0.143.
In the case of GGAUAAUCGACACUCUGGATT against MATN3 it was 0.0972; in that of GCGCAGACGUGAUUGUCAATT against DAO, -0.00887.
As for GGAUUUCCAGGGAUAUUUATT against CDKN2B, the figure is 0.0154; as for CCAUCGUUUUGGUCUUGUATT against VN1R2, -0.151; as for UCACUGUGCUACAUCAUCATT against MYL7, -1.21 (active).
As to GAAGCUGUGAGAUAGAGAATT against LCN8, the median seed-adjusted z-score was 0.112.
In the case of GGAUUCAACUUUACAAGAATT against BTD it was -0.165.
As for ACAGCGCUCUCAAUCCCUUTT against GPR150, the figure is -0.129; as for CAGUGAGGCUGUUCUCGAATT against LIMCH1, 0.125.
As for GGAUUAUAGUGUCACCUAUTT against CPD, the median seed-adjusted z-score was -0.198.
As for GGACGUGACCAUCAUGUACTT against IRF7, the figure is -0.304; as for GGCCUACUGUGGAAUUGGATT against TTC3, -1.17 (active); as for CAGUGCAACCUGGAGAGAATT against NRBP2, 0.093.
As for GCUUUUCUCUUACAAUUCATT against ZNF557, the figure is -0.197; as for UCAUAAUUAUCUCACCAGATT against MEOX2, 1.36 (active); as for GACCAGAUGUGGAUGUAAATT against MIB1, 0.
In the case of CCUAAAUGAUCGCAAAGUATT against PABPC1 it was -0.126.
As for GCUUCUUCGAGAAACAGAATT against RBMY1F, the median seed-adjusted z-score is 0.2.
Take CUUGUGUUCUGAGAAUACATT against KRT83: the median seed-adjusted z-score was 1.15 (active).
CGUCAUGAGCCUCUACGAATT against PTPN5: the median seed-adjusted z-score is 0.22.
As for CAAUUGGAAUCGUCUUUUUTT against UBAC2, the figure is 0.611; as for CCAGGACUUUGUUACUGCATT against TIGD6, -0.443; as for GGGUCCCUAUUAUCCAGCATT against BAT3, 0.567.
As for GCCUUCUUCUUAUGCAAGATT against ACTL6B, the figure is 0.0703.
In the case of GCAAUUUGCUGUUGCCGAATT against RHBDD1 it was 0.00277; in that of GGCUAAUACUGGAAUUGCUTT against SLC38A2, -1.04 (active); in that of GCAGAUGGUUAUAAGCACATT against GLA, -0.494.
For GGACAGAUCUUACCCAUCUTT against TRIM59, the median seed-adjusted z-score was 0.941.
In the case of CGACCGCACCUGGAAUGAATT against PLA2G4D it was -0.233.
Regarding ACUGAAAGCUGAUUAAUUATT against KLK2, the median seed-adjusted z-score was 0.0716.
As for GCGACCCUGUUAUUCUGUATT against TM9SF1, the figure is 0.14; as for CGAAUGCUGAGGCUACAAATT against SLC9A5, -0.545; as for GGCUUUUACCCGCAUGUCATT against ZNF460, -0.302.
For GGACUUCUGAAAAUUCGCATT against EP400, the median seed-adjusted z-score is 1.83 (active).
